According to ChEMBL document CHEMBL4513216, “Probing the Open Global Health Chemical Diversity Library for Multistage-Active Starting Points for Next-Generation Antimalarials” (ACS Infect Dis, 2020):
The whole screen tested about 69,000 compounds, of which about 8,600 (12%) showed an effect of 50% or more. The sample as a whole holds a higher share of strong results than the screen did.

tested on: Plasmodium berghei; assay: Screen against P. berghei liver stage (PbLuc), transformed with Luciferase, at 10uM; format: functional, HepG2; details: tested at 10 uM

SMILES | INHIBITION
O=C(NCc1ccco1)c1cccc(CN2CCCC2CO)c1 (stereo not given) | 5.58%
Cc1nnc2n1CCN(C(=O)c1cc3cc(F)ccc3[nH]1)C2 | 14.1%
CCC(=O)N1CCC(Cc2ccccc2-c2ccccc2)(C(N)=O)C1 (stereo not given) | 36.4%
Cc1ccc(NCCCNC(=O)C2CC3(CCNCC3)CN2C)nc1 (stereo not given) | 37.1%
Cc1ncsc1CN(Cc1ccccc1)Cc1ccncc1 | 12.1%
c1cnnc(N2CCCC(NCc3nc(-c4ccco4)no3)C2)c1 (stereo not given) | 55.5%
O=C(NC1CCCC1)N1CCCCC1c1nc(C2CC2)no1 (stereo not given) | 38.6%
Cc1c(C(=O)N2CCC2)nnn1-c1ccc2ncccc2c1 | -24.8%
Cc1nc2c(c(NC(C)C)n1)CCN(C(=O)c1ccno1)CC2 | 49.1%
Cc1noc(C)c1S(=O)(=O)NCC(O)c1ccc2c(c1)CCO2 (stereo not given) | 42.3%
COCCN1CC[C@H]2CN(Cc3ccc(C)s3)C[C@@H]2C1=O | -75%
CC1(CO)COC(Cc2ccc(Cl)cc2)=N1 (stereo not given) | 0.29%
CC(=O)c1c(C)nn(S(=O)(=O)c2ccc(C)cc2)c1C | -15.5%
CCCN(C(=O)c1cccnc1)c1nc2c(s1)CCc1c-2cnn1C | 78.2%
Cc1cnn(CC2CCCCN2CCS(C)(=O)=O)c1 (stereo not given) | 17.4%
CN1CCCC1c1cccc(Cc2ccc(F)cc2)n1 (stereo not given) | 100%
CC(C)CCN1Cc2c(C(=O)N3CCCC3)nn(C)c2C1 | 60%
CNC(=O)C1CNCCN1C(=O)c1ccc(C(F)(F)F)nc1C (stereo not given) | -15.3%
CN1CCCC1CCn1ccnc1-c1nc2ccccc2[nH]1 (stereo not given) | 53.9%
CN(c1ncc(S(N)(=O)=O)s1)C1CCC1 | 52.2%
c1cncc(COCc2nnc3n2CCN(CC2CC2)C3)c1 | -15.7%
CCn1cc(CCC(=O)NCc2csc(C3CC3)n2)c(C)n1 | 22.9%
NS(=O)(=O)N1CCc2ccc(NC(=O)Cc3ccc(F)cc3)cc21 | 22.9%
COc1cccc(CN2CCCCCC2c2cccs2)c1O (stereo not given) | 33.2%
COCc1cnc2n1CCN(C(=O)c1cnc3ccccc3c1)C2C (stereo not given) | 11.3%
COCCNC(=O)[C@H]1C[C@@H]2CCN(CCc3ccccc3)C[C@@H]2O1 | 22.9%
Cc1cc(C[S+]([O-])Cc2ccccc2C)no1 (stereo not given) | -23.3%

SMILES | INHIBITION
Cc1nc(CCNC(=O)NC2CCCc3c2cnn3CCO)cs1 (stereo not given) | 26.9%
Cc1ncc(C(=O)N2CCCC2c2c(C)nn(C)c2C)s1 (stereo not given) | 23.2%
CCN(Cc1cccc2c1OCO2)C(=O)NCc1ccccn1 | -27.8%
N#CCCN(Cc1ccccn1)C(=O)Nc1cccc(F)c1 | -27.6%
Cc1ccc(NC2CCN(C(=O)c3ccc(C(N)=O)s3)CC2)nn1 | 42%
O=C(CCC(F)(F)F)NCC1CCCS1 (stereo not given) | 31.5%
Cc1nn(C)c(N(C)C)c1CNC1CCCCNC1=O (stereo not given) | 5.42%
c1ccc2sc(N3CCC4(CCCN4Cc4ncc[nH]4)CC3)nc2c1 | 51.6%
N#Cc1ccc(CN2CCCC2Cn2cccn2)c(F)c1 (stereo not given) | 25.6%
CSc1ccc(C)c(C(=O)N2CCCC(n3cncn3)C2)c1 (stereo not given) | -10.1%
CN(C)CC(=O)N1CCc2sc(C(=O)N3CCOCC3)cc21 | 43%
N#Cc1ccc(NCCNc2ccc(C(F)(F)F)cn2)nc1 | 78.4%
CC(NC(=O)NCc1ccccn1)c1cccs1 (stereo not given) | -5.26%
Cc1cc(C(=O)N2C[C@@H]3CC[C@H]2CN(C)C3)ccc1Cl | 18.2%
COc1ccccc1NC(=O)C1(c2ccccc2)CCOCC1 | 6.26%
Cc1ccc(CC(=O)N(CC2CN(C)CCO2)c2nccs2)cn1 (stereo not given) | 11.9%
Cc1nc(C)c(C(=O)N2Cc3ccccc3OCC2Cn2ccnc2)s1 (stereo not given) | 51.7%
Fc1ccc2[nH]c3c(c2c1)CCN1C(c2ccncc2)N2CCC31CC2 (stereo not given) | -62.4%
CCN(C)C(=O)Cn1c(-c2ccco2)nn(-c2ccccc2OC)c1=O | 33.3%
CN(Cc1ccncc1)C(=O)Nc1cnn(CC2CCCO2)c1 (stereo not given) | -5.53%
COc1ccc(CN2CC(O)CN(C(=O)OCC(C)(C)C)CC2=O)cc1 (stereo not given) | -15.6%
COC1CCN(c2ccc(NC(=O)Cn3cccc3)cc2)CC1 | 14.2%
CC(NC(=O)NC1CCN(Cc2ccccc2)CC1)c1nncn1C (stereo not given) | -12.3%
Cc1cc2c(cc1NC(N)=O)OCO2 | 43.2%
Cc1nccn1-c1ccc(NC(=O)C2CCCN2Cc2ccoc2)cc1 (stereo not given) | 54.4%
Cc1nn(C)c(C)c1CN(C)CC1(O)CCCN(C)C1 (stereo not given) | 5.18%
O=C(CCOc1ccccc1Cl)N1CCN(c2cnccn2)CC1 | -33.7%

SMILES | INHIBITION
O=C(CN1CCc2ccccc2C1)NCc1cc2n(n1)CCCNC2 | -16.8%
Cc1cc(C)c(C(=O)N2CCOC(CCN(C)C)C2)o1 (stereo not given) | -5.12%
Cc1ccccc1Cc1nc(CSc2nnc(N)n2C2CC2)no1 | 67.8%
c1cncc(OC2CCN(CCn3cc4ccccc4n3)CC2)c1 | 50.8%
CCCNc1ccc(C(=O)NCCc2ccc(Cl)cc2)cn1 | -71.5%
CNc1nc2c(c(C(=O)N3CCCC3)n1)CN(C(=O)CCSC)CC2 | -36.6%
Fc1ccc(C2(c3noc(CCN4CCCCO4)n3)CCOC2)cc1 (stereo not given) | -23.4%
Cc1nsc(N2CCN(CC(=O)NCc3ccc(F)cc3)CC2)n1 | 40.9%
Cc1cc(CNC(=O)Cc2cccs2)ccc1S(C)(=O)=O | -3.68%
Cc1cc(CN2CCN(Cc3cnc4c(c3)c(C)nn4C)CC2)on1 | 11.5%
CC(=O)N1CC2(CCN(C(=O)c3ccoc3)C2)C1 | 27.6%
O=C(NCC1(O)CCOCC1)c1ccn(-c2ccccc2F)n1 | -14.9%
CC(O)CNC(=O)NCc1cccnc1OC1CCCC1 (stereo not given) | 22.7%
C[C@H](NS(C)(=O)=O)C(=O)NCc1cc(-c2ccco2)n[nH]1 | 2.6%
Cn1nc(C(=O)NCc2cccnc2)c2c1CCS(=O)(=O)C2 | 73.9%
COc1cc2nc(C)n(CC(=O)NCCN(C)C)c(=O)c2cc1OC | 2.55%
O=c1cc(Cn2ccnc2)nc2n1CCCN(Cc1ccncc1)C2 | -32%
CN1CCN(Cc2nnc(C3CCN(CC4CC4)CC3)n2C)CC1 | -17%
Cc1nc(N)cc(C2(C)CCCNC2)n1 (stereo not given) | 32.8%
CCn1ncc2c1C(COC)CN(c1ncc(F)cn1)C2 (stereo not given) | -7.24%
Cc1cc(C(=O)NC(C)Cc2ccc(N(C)C)cc2)n(C)n1 (stereo not given) | 44.7%
CC(C)C(C)N(C)C(=O)COc1ccccc1C#N (stereo not given) | 16.8%
CC(C)c1nc2c(n1C)CCN(Cc1nc(-c3ccsc3)no1)C2 | 47.6%
Cn1nnc2c1CCN(Cc1ccco1)C2COCc1ccccc1 (stereo not given) | -48.4%
Cc1cc(=O)[nH]c(SCC(=O)N(C)CC2Cc3ccccc3CN2C)n1 (stereo not given) | 50.2%
NC(=O)CSCC(=O)NC1(c2cccc(Br)c2)CC1 | 8.99%
Cc1ccc(C(=O)NCCS(=O)(=O)N2CCSCC2)o1 | 44.9%

SMILES | INHIBITION
c1cncc(COCc2nnc3n2CCN(Cc2cccs2)C3)c1 | -8.94%
CN(CC(=O)N1CCCCC1Cn1cccn1)C1CC1 (stereo not given) | -79.3%
O=C(CN1CCC(C(=O)c2cc(F)ccc2F)CC1)NC1CC1 | 56.5%
CSCC(=O)NC1(c2cccc(Cl)c2)CC1 | 8.41%
O=C(NCCN1CCOCC1)c1cnc(Cc2ccc(F)cc2)s1 | 63.7%
O=C(Cn1cccn1)Nc1ccc(N2CCOCC2)cc1 | 68.9%
COCC1CC2(CCN(C(=O)c3occc3C)CC2)CN1C(C)C (stereo not given) | 18.4%
COc1cccc(CC(=O)NCc2cnc(C)nc2C2CCCN2C)c1 (stereo not given) | 36.7%
CC1CCCN(Cc2ccc(CNC(=O)NCc3ccon3)cc2)C1 (stereo not given) | -18.6%
O=C(C1CCOCC1)N1CCc2ncnc(-c3ccccc3)c2CC1 | -28.8%
CN(C)Cc1ccc(C2CCCCN2C(=O)c2cc(=O)[nH]c(=O)[nH]2)cc1 (stereo not given) | 16.7%
COCc1nc2cc(NCc3scnc3C)ccc2o1 | 70.5%
Cc1cc(-c2cc(C3CCOC3)c(C#N)c(N)n2)ccc1Cl (stereo not given) | 23.9%
CC1CCC(n2cc3nc(N)[nH]cc-3c2=O)CC1 (stereo not given) | -8.9%
CC(Cn1cccn1)NC(=O)N1CCCN(Cc2cccs2)CC1 (stereo not given) | 14.4%
Cc1nc(CN2CCOCC3(CCN(c4ncccn4)CC3)C2)cs1 | 27.6%
COCCN1CCc2c(c(COc3cccnc3)nn2C)C1 | -4.08%
Cc1nc(NCc2nncn2C2CC2)c2c(CC(C)C)csc2n1 | 45.4%
COc1ccc(-c2csc3c2c(N)nc(=O)n3CC(N)=O)cc1 | 58.2%
CC(C)Cc1cc(C(=O)NCCN2CCCS2(=O)=O)[nH]n1 | -36.385%
Cc1cccc(CNCc2ccc(NC(=O)NC(C)C)cc2)c1 | 47.1%
O=S(=O)(NC1=NCN(CCc2ccccc2)CN1)c1ccc(F)cc1 | -4.52%
CCC(=O)N1CCC2(C=C(C(=O)N3CCCC3)c3ccccc32)CC1 | 34.9%
Cc1cccc(NC(=O)c2sc(C)nc2C)n1 | -9.57%
